Test results from PMC4336329 (PLoS ONE, 2015).
In all, about 310,000 compounds went through this assay and about 14,000 (4.5%) showed an effect of 50% or more. The effect is printed as a negative number. What follows is part of a selection rich in strong results, with near analogues and random picks from the rest.

The compounds below were run against human ether-à-go-go-related gene (hERG) potassium channel (human, UniProt Q12809) (assay: primary screen, population patch clamp on CHO cells stably expressing hERG; higher = less effect of the substance).
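Note: peak tail current of the secondary pulse compared with the same well before compound.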

human ether-à-go-go-related gene (hERG) potassium channel, sequence (Q12809 whole entry, looked up): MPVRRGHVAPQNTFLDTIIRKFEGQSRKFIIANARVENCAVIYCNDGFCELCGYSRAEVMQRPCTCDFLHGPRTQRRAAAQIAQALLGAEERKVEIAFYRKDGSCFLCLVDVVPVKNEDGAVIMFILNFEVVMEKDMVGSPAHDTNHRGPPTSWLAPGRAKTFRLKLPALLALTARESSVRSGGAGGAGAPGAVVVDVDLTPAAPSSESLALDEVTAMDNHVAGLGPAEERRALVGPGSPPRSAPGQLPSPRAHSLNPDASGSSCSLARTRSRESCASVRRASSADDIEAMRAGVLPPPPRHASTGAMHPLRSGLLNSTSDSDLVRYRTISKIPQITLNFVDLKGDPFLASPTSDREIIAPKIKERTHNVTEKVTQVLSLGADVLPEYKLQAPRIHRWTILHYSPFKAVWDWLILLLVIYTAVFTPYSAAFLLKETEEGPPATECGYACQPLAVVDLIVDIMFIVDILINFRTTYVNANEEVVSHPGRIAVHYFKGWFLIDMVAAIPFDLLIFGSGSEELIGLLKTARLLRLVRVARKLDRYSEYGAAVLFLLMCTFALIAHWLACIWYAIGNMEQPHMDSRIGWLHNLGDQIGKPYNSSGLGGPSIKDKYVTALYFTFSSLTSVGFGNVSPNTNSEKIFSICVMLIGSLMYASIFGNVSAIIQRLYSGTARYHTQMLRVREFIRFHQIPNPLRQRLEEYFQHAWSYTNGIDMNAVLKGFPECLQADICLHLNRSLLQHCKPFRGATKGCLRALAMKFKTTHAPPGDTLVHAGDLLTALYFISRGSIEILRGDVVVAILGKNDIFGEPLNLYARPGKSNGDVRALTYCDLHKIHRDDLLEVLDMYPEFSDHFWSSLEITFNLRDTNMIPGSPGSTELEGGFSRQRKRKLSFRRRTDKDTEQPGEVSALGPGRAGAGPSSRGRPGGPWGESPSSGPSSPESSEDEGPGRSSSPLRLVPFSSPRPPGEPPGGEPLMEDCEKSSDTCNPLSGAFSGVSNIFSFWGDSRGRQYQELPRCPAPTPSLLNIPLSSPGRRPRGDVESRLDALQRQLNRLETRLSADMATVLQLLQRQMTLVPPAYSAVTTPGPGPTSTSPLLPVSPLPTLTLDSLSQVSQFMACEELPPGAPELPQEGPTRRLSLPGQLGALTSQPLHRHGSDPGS

Compound | hERG current change (%, negative = inhibition) at 10uM [%]
O=C(CN1CCN(S(=O)(=O)c2ccc(Br)cc2)CC1)N/N=C/c1ccc(Cl)c([N+](=O)[O-])c1 | -17.9
COc1ccccc1-c1nnc(C2CCN(S(=O)(=O)c3ccc([N+](=O)[O-])cc3)CC2)o1 | -74.6
CCOc1cc(CNCCN2CCOCC2)ccc1OCc1ccccc1Cl.Cl | -41.8
COc1ccccc1-c1ccc(SCC(=O)NC2CCCCC2)nn1 | -72
CC(=O)N1CCOc2ccc(S(=O)(=O)N3CCC(C(=O)NCc4ccc(F)cc4)CC3)cc21 | 4.09
COc1ccc(-c2cc(C(F)(F)F)nc(SCC(=O)N(C)Cc3cnn(C)c3C)n2)cc1OC | -42.4
CCc1ccc(NC(=O)C(=O)NCCN2CCN(S(C)(=O)=O)CC2)cc1 | 20.5
CCOc1cc(CNCCO)cc(Br)c1OCc1ccccc1Cl.Cl | 12.5
CC(=O)N1CC(=O)Nc2ccc(C)cc2C1c1ccccc1 (stereo not shown) | 14.7
O=C(C(=O)N1CCN(C(=O)c2ccco2)CC1)c1c[nH]c2ccccc12 | -2.67
c1ccc(CN2CCC3(CC2)Nc2ccccc2CO3)cc1 | -21.9
N#Cc1ccc(-c2csc(NNC(=O)c3ccccc3)n2)cc1 | 0.0899
O=C(c1ccc2ccccc2c1)N1CCN(c2ccc([N+](=O)[O-])c(N3CCOCC3)c2)CC1 | -18.8
c1ccc(-c2nc3ccccn3c2NCc2ccc3c(c2)OCO3)cc1 | -36.1
Br.CCOc1ccccc1OCC(=O)NN1Cc2ccccc2C1=N | -73.5
COc1ccc(S(=O)(=O)N(CC(=O)N2CCOCC2)c2cc(Cl)ccc2OC)cc1OC | -16.6
CCOC(=O)c1c(NC(=O)c2nn(CC)cc2Br)sc2c1CCCCC2 | 8.6
Cc1cc(/C=C2\SC(=Nc3ccc(N4CCOCC4)cc3)N(C)C2=O)c(C)n1-c1cccnc1 | 11.3
CCO[C@@H]1OC(C(=O)NCc2nc3ccccc3[nH]2)=C[C@H](c2ccc(C(F)(F)F)cc2)[C@H]1CCCO | -3.34
OC(c1ccc2c(c1)OCO2)c1nccc2ccccc12 (stereo not shown) | -1.04
Cc1ccccc1C(=O)Nc1ccnn1C1CCN(CCCc2ccccc2)CC1 | -78.4
Cc1ccc(Nc2nc(NCCCN3CCOCC3)nc(N)c2[N+](=O)[O-])cc1C | -5.15
Fc1ccc(N2CN(Cc3cccnc3)CNC2=S)cc1 | 10.7
COc1ccc(-n2c(-c3ccccc3)c[n+]3c2CCC3)cc1.[Br-] | -20.5
CCN1CCN(C(=O)c2cc3nc(-c4ccccc4)cc(C(F)(F)F)n3n2)CC1 | -22

Compound | hERG current change (%, negative = inhibition) at 10uM [%]
COc1ccc(CN2CCCC(CO)(Cc3cccc(Cl)c3)C2)cc1OC (stereo not shown) | -63.2
COc1ccc(/C(C)=N/NC(=O)c2cc(C)[nH]n2)c(OC)c1 | 1.33
Brc1ccc(CNc2nc3ccccc3n2CCN2CCCCC2)cc1 | -62.7
CCOc1ccc(NC(=O)CN2CCN(S(=O)(=O)c3ccc(Cl)cc3)CC2)cc1 | -9.26
Cl.O=C(CCCN1CCc2[nH]c3ccc(F)cc3c2C1)c1ccc(F)cc1 | -70.4
Cn1cnc([N+](=O)[O-])c1SCC(O)CCl (stereo not shown) | 15.9
COc1ccc(C(=O)N2CCN(CCNC(=O)C(=O)Nc3ccc(Br)cc3)CC2)cc1 | -80
Cc1c(C(=O)C(=O)NCCc2ccc(S(N)(=O)=O)cc2)c2ccccc2n1C | -13.4
COc1ccc(C(CNC(=O)c2ccco2)N2CCCCC2)cc1 (stereo not shown) | -5.74
CCOC(=O)c1c(NC(=O)CSc2nnnn2-c2ccccc2OCC)sc2c1CC(C)(C)NC2(C)C | -71.2
Cc1cc(NS(=O)(=O)c2ccc(NC(=O)c3c(F)c(F)c(F)c(F)c3F)cc2)nc(C)n1 | 4.63
O=C(NCc1cccc(Cl)c1)C1=CC=CN2CCS(=O)(=O)N=C12 | -5.54
O=C(Nc1ccc2c(c1)OCO2)C(=O)c1c[nH]c2ccccc12 | 22.3
FC(F)(F)c1cccc(Nc2nc(N3CCOCC3)nc(N3CCOCC3)n2)c1 | 15.6
O=C(c1nc2ccccn2c1CNCC1OCCc2ccccc21)N1CCOCC1 (stereo not shown) | -0.852
Cc1ccccc1NC(=O)Cn1nc(C(F)(F)F)cc1C1CC1 | 8.48
O=C(Nc1ccc(N2CCN(C(=O)c3ccccc3)CC2)c(Cl)c1)c1ccc(Br)o1 | -58.2
CCC(CC)C(=O)Nc1nnc(S(=O)(=O)N2CCc3ccccc32)s1 | 17.9
O=C(NCCS(=O)(=O)N1CCN(c2ccccc2F)CC1)c1cccc(Br)c1 | 2.34
O=C(CSc1ncccn1)N/N=C/c1ccccc1[N+](=O)[O-] | 11.3
O=C(NP(=O)(N1CCOCC1)N1CCOCC1)C1=C(N2CCOCC2)/C(=C\c2ccccc2)CC1 | 18.1
Cc1cc(NC(=O)c2ccc(N(C)S(=O)(=O)c3ccccc3)cc2)no1 | -11.5
O=C(NC1CCCN(CCc2ccccc2)C1)c1c[nH]c2ccccc12 (stereo not shown) | -68.2
Cc1ccc(-c2nnn(CC(=O)N(Cc3ccc(F)cc3)C(C(=O)NC3CCCC3)c3ccncc3)n2)o1 (stereo not shown) | -12.4
